In the library only some 3.1% were active in any assay of this set; here they are far more common.
INS-1E GSIS act = GLuc luminescence reporter in INS-1E cells, primary screen for activators of glucose-dependent secretion of insulin | INS-1E GLuc reporter insulin secretion, 2-3 h | hit rate 0.61% among 370,000 | activation, % at 16.6 µM;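 active = lowest replicate activation of at least 40%, so every replicate reaches that level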;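 note: 0% = median of neutral control wells and 100% = median of IBMX positive control wells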
Statin myotox sup = suppressors of statin myotoxicity in C2C12 myotubes, primary screen, cell-based, single point, plate reader; AID 602340, 2012; rescue of ATP level, % at 7.49 µM; hit rate 0.78% among 330,000; C2C12 myotubes + simvastatin, ATP luminescence, 48 h; scaled: DMSO 0, geranylgeraniol control 100;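 active = mean ATP rescue above about 67%, or every replicate alone reaching that limit, limit read from the data, passing the limit was not always enough; inconclusive = no clear call, values can overlap the other calls; inactive = mean under the limit and some replicate under it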;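 note: myotubes were challenged with 10 µM simvastatin during compound exposure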
miR122 inh = miR-122 Renilla sensor signal increase in Huh7, primary screen, miR-122 inhibitor project, cell-based, single point, plate reader; Huh7 miR-122 Renilla luciferase sensor, 48 h; neutral wells = 0, positive control = 100; activation (reporter increase), % at 12.5 µM; hit rate 0.3% among 340,000;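 active = mean replicate activation score at least 90 and every replicate individually at or above 90; inconclusive = only one of the two criteria met; inactive = neither criterion met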;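 note: higher luciferase means less miR-122 activity so hits act as miR-122 inhibitors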
HIV Env fusion = inhibitors of HIV-1 Env-driven cell-cell fusion, primary screen, HeLa-JRFL effector, CEM21 target cells, luciferase; inhibition, % at 12.3 µM; hit rate 1.1% among 360,000; AID 651610, 2012;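 active = mean replicate inhibition score of at least 50 and every replicate individually at or above 50; inconclusive = only one of the two criteria met; inactive = mean below 50 and not all replicates reaching 50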;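 note: 0% = plate neutral controls and 100% = maraviroc near 300 nM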
EWS-Fli inh = EWS/Fli-driven NR0B1 reporter inhibitors, primary screen, A673 cells, NR0B1 luciferase, luminescence, MLPCN library; inhibition, % at 12.6 µM; AID 651661, 2012; hit rate 0.67% among 350,000; viability-normalised;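 active = mean inhibition of at least 50% after viability correction, with every replicate also passing that limit; inconclusive = mean reaches 50% but only one of two replicates passes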;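 note: firefly luciferase signal divided by Alamar Blue viability fluorescence both relative to DMSO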
PAX8 reporter = inhibitors of PAX8-driven TPO luciferase reporter, primary screen, RMG-I cells, single concentration. SteadyGlo, 24 h. inhibition, % at 12.6 µM. hit rate 1.2% among 360,000. AID 652154, 2013;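 active = mean replicate inhibition at least 60% with every replicate also reaching 60%; inconclusive = only one of the two criteria is met; inactive = mean below 60% and not all replicates reaching 60%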;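 note: luciferase light reporting Pax8 driven TPO promoter activity; plate controls were median of neutral control wells for no effect and mitoxantrone controls for full effect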
Active calls of the source: *; ? = inconclusive; . = not tested or not shown; [ ] = dose if it differs, or a comment.

SMILES | INS-1E GSIS act | Statin myotox sup | miR122 inh | HIV Env fusion | EWS-Fli inh | PAX8 reporter
COc1ccccc1/C=C/c1nc(S(=O)(=O)c2ccccc2)c(NCCN(C)C)o1 | 17 | 18 | . | 4 | 13 | -18
COC(=O)c1sc(NC(=O)c2cc(-c3ccccc3)nc3ccccc23)c(C#N)c1C | . | -330 | 0 | . | . | .
COc1ccc2c3c(n(C)c2c1)[C@@H](CO)N(C(=O)C1CCC1)CC31CN(C(=O)Nc2cccc(F)c2)C1 | -13 | . | . | . | 5 | .
Cc1noc(C)c1S(=O)(=O)N(C)C[C@H]1Oc2ccc(NC(=O)Nc3ccccc3)cc2CC(=O)N([C@H](C)CO)C[C@H]1C | -15 | -26 | -1[16.7 µM] | 69*[16.7 µM] | -20 | -8
C[C@@H]1CN([C@H](C)CO)C(=O)c2cc(C#CCc3ccccc3)cnc2O[C@H]1CN(C)C(=O)C1CCC1 | 54* | -61 | 2[16.7 µM] | -6[16.7 µM] | 23 | -7
O=C1NCCN/C1=C\C(=O)c1ccc(Cl)cc1 | -14 | . | -6 | -54 | -108 | -89
Cc1ccc(C)c(S(=O)(=O)N2CCC(c3nc4c(nnn4Cc4ccc5c(c4)OCCO5)c(=O)[nH]3)CC2)c1 | 14 | 77* | -1 | 5 | 4 | 31
COc1ccc(CN(C)C[C@H]2OCCCC[C@@H](C)Oc3ccc(NC(=O)c4ccccc4)cc3C(=O)N([C@@H](C)CO)C[C@H]2C)cc1 | -24 | . | 1[16.7 µM] | -45[16.7 µM] | -3 | -34
CC(C)CC#Cc1ccc2c(c1)O[C@H](CN(C)C(=O)C1CCCCC1)[C@@H](C)CN([C@@H](C)CO)S2(=O)=O | 55* | -5 | 27[16.7 µM] | 22[16.7 µM] | 24 | .
Cc1noc(C)c1S(=O)(=O)N(C)C[C@@H]1Oc2ccc(NC(=O)Nc3ccccc3)cc2CC(=O)N([C@@H](C)CO)C[C@H]1C | -14 | -14 | 2[16.7 µM] | -8[16.7 µM] | -2 | 2
O=C(CCN1CCCCC1)N[C@@H]1CC[C@@H](CCNS(=O)(=O)c2ccccc2)O[C@@H]1CO | 9 | -2 | 5[16.7 µM] | 14[16.7 µM] | -3 | 1
S=c1nc[nH]c2c1[nH]c1ccccc12 | . | . | -5 | . | . | .
C[C@@H]1CCCCO[C@@H](CN(C)Cc2ccc(C(F)(F)F)cc2)[C@H](C)CN([C@@H](C)CO)C(=O)c2cc(NC(=O)Nc3ccc(C(F)(F)F)cc3)ccc2O1 | 23 | . | -6[16.7 µM] | 59*[16.7 µM] | -8 | 37
C[C@H](CO)N1C[C@H](C)[C@H](CN(C)C(=O)Nc2cccc3ccccc23)OCCCC[C@H](C)Oc2ccc(NC(=O)Cc3ccccc3)cc2C1=O | -8 | -11 | -5[16.7 µM] | -52[16.7 µM] | -2 | 13
Cc1ccc(C)c(Cn2nnc3c(=O)[nH]c(C4CCCN(C(=O)CC(C)C)C4)nc32)c1 (configuration not stated) | -5 | 85* | 1 | . | 7 | .
O=C(N/N=C/c1ccncc1)c1cccc([N+](=O)[O-])c1 | 11 | . | . | -7 | 17 | 4
C[C@H](CO)N1C[C@H](C)[C@H](CN(C)Cc2ccncc2)Oc2cc(C#CC(C)(C)O)ccc2S1(=O)=O | 13 | -1 | 8[16.7 µM] | -30[16.7 µM] | -10 | .
CCS(=O)(=O)Nc1ccc2c(c1)C(=O)N(C)[C@H]1CC[C@H](CC(=O)NC)O[C@H]1CO2 | -12 | 19 | 33[16.7 µM] | -11[16.7 µM] | 2 | -3
CCOC(=O)N1CCN(c2ncnc3c2oc2nc(C(C)C)c4c(c23)CCC4)CC1 | . | 5 | 207* | -17 | . | .
COc1ccc(C(=O)CCN2CCN(c3ccccc3F)CC2)cc1 | 10 | . | . | 10 | 4 | 78*
Cc1ccccc1OC1C(=O)N(Cc2ccc3c(c2)OCO3)C1c1sccc1C (configuration not stated) | -14 | -18 | 158* | 25 | . | .
C[C@@H]1CN([C@H](C)CO)C(=O)c2cc(NC(=O)C3CCCCC3)ccc2O[C@@H]1CN(C)C(=O)Nc1ccc(F)cc1 | 2 | -6 | -9[16.7 µM] | 5[16.7 µM] | -7 | 13
CNC[C@@H]1Oc2ncc(/C=C/c3ccccc3)cc2C(=O)N([C@H](C)CO)C[C@H]1C | -7 | -3 | 3[16.7 µM] | . | -4 | 5
CC(C)(C)NC(=O)C[C@H]1C[C@H](C(=O)N2CCCCC2)[C@@]2(CCc3ccccc3)c3[nH]c4ccc(Cl)cc4c3CCN2C1=O | 13 | 18 | -3 | 28 | 7 | -4
CC1C/C(=N\NC(=O)c2ccc(NS(=O)(=O)c3ccc(Br)cc3)cc2)CC(C)(C)C1 (configuration not stated) | . | . | . | -12 | 9 | 86*
SMILES | INS-1E GSIS act | Statin myotox sup | miR122 inh | HIV Env fusion | EWS-Fli inh | PAX8 reporter
Cc1cc(C)nc(N2CCCC(C(=O)NCc3cccs3)C2)n1 (configuration not stated) | 7 | 127* | -7 | . | -1 | .
Clc1ccc(Sc2oc(/C=N/n3cnnc3)cc2Br)cc1 | . | 149* | -10 | -48 | . | 1
OCCCn1c(CCNc2nc(-c3ccc(F)cc3)cs2)nc2cc(C(F)(F)F)ccc21 | -31 | -13 | 14 | 72* | 8 | 20
C[C@H]1CCCCO[C@H](CN(C)Cc2ccc(C(F)(F)F)cc2)[C@@H](C)CN([C@@H](C)CO)C(=O)c2cc(NC(=O)Nc3ccc4c(c3)OCO4)ccc2O1 | -10 | . | -1[16.7 µM] | 60*[16.7 µM] | 8 | 46
CC(OC(=O)c1ccc2c(c1)NC(=O)CS2)C(=O)c1ccc(F)cc1 (configuration not stated) | -51 | 0 | -3 | 59* | 6 | 21
CCOc1ccccc1CNS(=O)(=O)c1cc(-c2cc(C)no2)ccc1OC | 1 | -2 | 53 | 5 | 1 | -2
C[C@@H]1CN([C@H](C)CO)C(=O)c2cc(NC(=O)Cc3cn(C)c4ccccc34)ccc2O[C@@H]1CN(C)Cc1ccc(Oc2ccccc2)cc1 | 4 | . | 9[16.7 µM] | 5[16.7 µM] | 8 | .
COc1ccccc1NC(=O)N1C[C@@H]2N[C@H](C1)C2c1ccc(-c2ccccc2)cc1 (some centres not stated) | -20 | . | . | . | -6 | -4
NC(N)=N/N=C/c1ccc(OCc2ccccc2)c(OCc2ccccc2)c1 | 439* | -14 | . | -11 | 29 | -3
O=C(C[C@H]1CC[C@@H]2NC[C@@H](O)COC[C@H]2O1)NCc1ccc2c(c1)OCO2 | 7 | 8 | 3[16.7 µM] | -12[16.7 µM] | 1 | 1
CC(=O)Nc1cccc(-c2ccnc3c2CC(C)(C(=O)NCc2cccs2)O3)c1 (configuration not stated) | . | . | . | -4 | 60* | 13
COc1cccc(S(=O)(=O)NCC(=O)Nc2ccc(C(C)(C)C)cc2)c1 | -31 | . | 1 | . | 5 | 88*
C[C@@H]1CN([C@@H](C)CO)C(=O)Cc2cc(NC(=O)CCN3CCOCC3)ccc2O[C@@H]1CN(C)C(=O)Nc1ccc(C(F)(F)F)cc1 | 3 | -10 | 3[16.7 µM] | -12[16.7 µM] | 11 | .
CCNC(=O)[C@@H]1[C@@H](CO)[C@@H]2Cn3c(ccc(-c4ccccc4)c3=O)[C@@H]2N1Cc1ccc2c(c1)OCO2 | -8 | 11 | -5[16.7 µM] | . | -3 | 23
C[C@@H]1CN([C@H](C)CO)C(=O)Cc2cc(NC(=O)CCCCCC(=O)Nc3ccccc3N)ccc2O[C@@H]1CN(C)Cc1ccc2c(c1)OCO2 | 2 | 62 | -12[16.7 µM] | 10[16.7 µM] | 40 | -7
C[C@@H]1CN([C@H](C)CO)C(=O)c2cc(/C=C/c3ccccc3)cnc2O[C@@H]1CN(C)C(=O)Nc1ccc(C(F)(F)F)cc1 | -13 | 0 | . | 0[16.7 µM] | 8 | .
C=CC[C@H](CC(=O)N(CCO)Cc1ccccc1)C(=O)N[C@H](COC(=O)[C@@H](CC=C)Cc1ccc(F)cc1)Cc1c[nH]c2ccccc12 | . | -4 | -11 | 32 | 0 | 82*
CN1CCN(S(=O)(=O)c2ccc(Cc3ccc(S(=O)(=O)N4CCN(C)CC4)cc3)cc2)CC1 | . | 82* | 2 | . | . | .
CN(C)CCCN(C(=O)CCOc1ccccc1)c1nc2c(F)cccc2s1 | 99* | . | . | 13 | 15 | 87*
C[C@@H]1CCCCO[C@H](CN(C)Cc2ccc(C(F)(F)F)cc2)[C@H](C)CN([C@@H](C)CO)C(=O)c2cc(NC(=O)Nc3ccc4c(c3)OCO4)ccc2O1 | -7 | . | -1[16.7 µM] | 26[16.7 µM] | 3 | 84*

Source: PubChem BioAssay
